Where “and” joins values, the source holds several entries; their conditions need not be identical. Identical values can stand only once. The campaign covered roughly 360,000 compounds. About 2,900 (0.81%) were called active.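 How the source made its calls: active means inhibition above the mean inhibition across every tested compound plus 3 SD (cut at about 22% in these data); inactive means the rest.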 For the sample, actives were picked, then their nearest neighbours and some compounds at random. A structure can be active in one record and inactive in another.
Target: Perilipin-5 (Homo sapiens) + 1-acylglycerol-3-phosphate O-acyltransferase ABHD5 (Homo sapiens) (UniProt Q00G26+Q8WTS1)
Sequence (Q00G26 whole entry, looked up): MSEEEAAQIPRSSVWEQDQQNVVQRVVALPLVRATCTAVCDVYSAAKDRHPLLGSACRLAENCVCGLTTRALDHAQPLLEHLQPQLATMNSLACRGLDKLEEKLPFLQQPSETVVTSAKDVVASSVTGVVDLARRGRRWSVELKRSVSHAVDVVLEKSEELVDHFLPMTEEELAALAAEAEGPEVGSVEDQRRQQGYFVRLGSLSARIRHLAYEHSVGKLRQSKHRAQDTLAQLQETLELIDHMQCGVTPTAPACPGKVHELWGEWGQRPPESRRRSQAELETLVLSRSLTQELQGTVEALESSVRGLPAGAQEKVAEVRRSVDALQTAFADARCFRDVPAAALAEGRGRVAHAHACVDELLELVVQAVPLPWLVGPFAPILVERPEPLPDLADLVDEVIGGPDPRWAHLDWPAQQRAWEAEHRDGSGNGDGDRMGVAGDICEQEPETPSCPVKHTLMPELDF
Sequence (Q8WTS1 whole entry, looked up): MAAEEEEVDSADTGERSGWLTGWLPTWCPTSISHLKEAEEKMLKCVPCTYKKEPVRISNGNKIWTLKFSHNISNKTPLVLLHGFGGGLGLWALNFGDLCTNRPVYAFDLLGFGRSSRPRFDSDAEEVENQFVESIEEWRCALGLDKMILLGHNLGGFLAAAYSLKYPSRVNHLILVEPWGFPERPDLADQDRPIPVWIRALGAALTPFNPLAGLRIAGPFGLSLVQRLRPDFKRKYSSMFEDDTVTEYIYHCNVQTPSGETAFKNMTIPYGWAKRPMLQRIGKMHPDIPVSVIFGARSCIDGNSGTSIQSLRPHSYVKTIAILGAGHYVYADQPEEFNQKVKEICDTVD
Assay: ABHD5-PLIN5 interaction inhibitors, primary screen, cell lysate, split luciferase complementation, luminescence (AID 602281);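 further: 0% = DMSO only wells and the 100% control is not disclosed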
Settings: Split G. princeps luciferase complementation, 4 h, at 4 µM, stronger effect = higher value

inhibition, 16.9% (inactive) and 27.5% (active):
c1ccc(CCC2=NCCn3cccc32)cc1

inhibition, inactive:
COc1ccccc1C(=O)c1ccccc1C(=O)c1ccccc1 -6.91%
Cc1ccc(C(=O)NC(=S)NCc2cccnc2)cc1 2.77%
COc1ccc(Cl)cc1NC(=O)CCS(=O)(=O)c1ccc(Br)cc1 -6.29%
CCCCN(Cc1ccccc1)C(=O)C1CCN(Cc2sccc2C)CC1 1.95%
CN(C)C(=O)COC(=O)c1cccc(S(=O)(=O)N2CC3(C)CC2CC(C)(C)C3)c1 (stereo not drawn) -4.49%
CC(C)CCOc1ccc(C(=O)C[N+]2(C)CCOCC2)cc1 1.19%
O=C(Cc1ccccc1)N1CCN(S(=O)(=O)c2ccc([N+](=O)[O-])cc2)CC1 1.18%
CCOCN(C(=O)Cn1c(C(C)O)nc2ccccc21)c1c(C)cccc1CC (stereo not drawn) -2.38%
O=C(Nc1ccccc1C(F)(F)F)N1CCCC1c1cccnc1 (stereo not drawn) 11.2%
O=C1CC[C@@H](C(=O)N2CSC[C@@H]2C(=O)Nc2ccc(C(F)(F)F)cc2)N1 -0.42%
CC1Cc2[nH][nH]c(=O)c2C(C2CCCC2)O1 (stereo not drawn) 8.22%
COc1ccc(-n2cc(CN(C)Cc3n[nH]c(=O)[nH]3)c(-c3cccc(F)c3)n2)cc1 7.9%
CN1CCC(=O)N([C@H](CO)Cc2ccccc2)CC1 -5.42%
CN(Cc1ccccc1)S(=O)(=O)c1nnc(NC(=O)c2ccccc2F)s1 -11.4%
O=C(c1cc(C2CCCCN2S(=O)(=O)c2ccccc2)on1)N1CCOCC1 (stereo not drawn) 3.58%
COc1cc(CNCCN(C)C)ccc1OCc1c(F)cccc1Cl 11.6%
O=C(NCCN1CCN(C(=O)c2cccc([N+](=O)[O-])c2)CC1)C(=O)NCc1ccc(Cl)cc1 12.1%
Cc1cc(C)nc(NC(=O)/C=C/c2ccc(Cl)cc2)n1 0.69%
CCNC(=O)CC1C(=O)N(c2ccc(OC)cc2)C(=S)N1CCc1ccncc1 (stereo not drawn) 2.72%
Cc1ccc(NNC(=O)c2cccs2)cc1Cl 0.05%
CCOc1cc(C(=O)Nc2c(C)ccc3nsnc23)cc(OCC)c1OCC -10.9%
COc1ccccc1-c1sc2ccccc2c1-c1ccc(Br)nc1 -7.49%
O=C(CSc1nc(C2CC2)nc2ccccc12)Nc1cccc(O)c1 -2.61%
N#Cc1ccc(C2N=C(c3ccccc3)NO2)cc1 (stereo not drawn) 5.57%
Cc1c(CCO)sc[n+]1CC(=O)OC12CC3CC(CC(C3)C1)C2 -1.3%
CC(C)CN1CCC1(C)C(=O)Nc1ccc(OC(F)F)cc1 (stereo not drawn) -1.42%
COC(=O)CN(c1nc(C)c(Cl)c(OC)n1)S(=O)(=O)c1ccc(C)cc1 -6.3%
Cc1ccc(OCC(=O)c2cc(C)n(Cc3ccco3)c2C)c([N+](=O)[O-])n1 4.39%
COc1ccccc1CN(C)c1nnnn1-c1ccccc1 -3.16%
O=C1Cc2cc(S(=O)(=O)Nc3cccc(F)c3)ccc2N1 -4.67%
COc1ccccc1CNC(=O)Cn1cc2c(n1)CCCC2 8.04%
COc1ccc(C2=NO[C@@H]3C(=O)N(Cc4ccccc4)C(=O)[C@H]23)cc1OC 3.37%
NS(=O)(=O)c1ccc(NC(=O)COC(=O)C2(c3ccc(F)cc3)CCCC2)cc1 -6.25%
CC(NC(=O)Nc1cccc([N+](=O)[O-])c1)c1ccc2c(c1)OCO2 (stereo not drawn) 8.55%
CN(CC(=O)NCCc1ccc(F)cc1)CC(=O)Nc1ccc(F)c(F)c1F 3.93%
COc1cc(C(O)c2nc(-c3cccc(C(=O)O)c3)cs2)ccc1F (stereo not drawn) 7.06%
CN(CCO)S(=O)(=O)c1ccc2c(c1)C(=O)c1cc(S(=O)(=O)N(C)CCO)ccc1-2 -0.45%
CCC(C)NC(=O)C1CCC(=O)N1Cc1ccc(C)cc1 (stereo not drawn) 2%
CC1CCCCC1NC(=O)CSc1nnc(-c2ccncc2)n1CCCN(C)C (stereo not drawn) 3.79%
CC1CC(C)CN(CC(=O)Nc2ccc(S(N)(=O)=O)cc2)C1 (stereo not drawn) -3.77%
CCC(CC)C(C(=O)NC1CCCC1)N1CCN(c2cc(C)nc3ccccc23)CC1 (stereo not drawn) 1.05%
CCCCCCCCCCCCCCCC(=O)OC/C=C(C)/C=C/C=C(C)/C=C/C1=C(C)CCCC1(C)C -4.62%
COc1ccc(C(C(=O)NC(C)(C)C)N(C(=O)Cn2nnc3ccccc32)c2ccc(C(C)=O)cc2)cc1O (stereo not drawn) -5.36%
COCCNc1nnc(SCC(=O)NNC(=O)c2ccco2)s1 0.13%
CCN(CC)CCNS(=O)(=O)c1ccc(/C=C/C(=O)O)cc1 4.35%
Cc1cccc(CN2CCN(C3CN(Cc4cn(Cc5ccccc5F)nn4)S(=O)(=O)C3)CC2)c1 (stereo not drawn) 5.46%
O=c1cc(O)c(-c2cccc(C(F)(F)F)c2)c(Cl)[nH]1 1.03%
CCCCN(CC)CCCNC(=O)c1ccc(CSc2nc3ccncc3[nH]2)cc1 -1.26%
CCOC(=O)c1sc(N)c(C#N)c1COC(=O)C1=COCCO1 -2.21%
Clc1cccc(Cc2c(-c3cccc(Cl)c3)nc3ccc(Cl)cn23)c1 -8.19%
CCOc1ccc(NC(=O)C(C)N2C(=O)c3ccccc3C2=O)cc1 (stereo not drawn) -3.97%
CCc1nnc(NC(=O)c2ccco2)s1 3.45%
Cc1ccc(S(=O)(=O)Cn2nnnc2CN2CCN(Cc3ccc4c(c3)OCO4)CC2)cc1 -0.76%
Cc1ccc2cc3cc(C(=O)N4CCCCCC4)oc3nc2c1 0.91%
O=C(O)c1ccc(S(=O)(=O)N2CCC(Cc3ccccc3)CC2)cc1 -8.86%
CCN(C(=O)CSc1nnnn1-c1ccccc1OC)C1CCS(=O)(=O)C1 (stereo not drawn) 0.5%
COc1ccc(C(=O)C(OP(=O)(OC)OC)c2ccccc2OC)cc1 (stereo not drawn) 0.08%
O=C(O)c1ccc2c(=O)n3c(nc2c1)/C(=C/c1ccc(Cl)c([N+](=O)[O-])c1)CC3 3.3%
COC(=O)[C@@H]1CCCN1C(=O)c1cc(COc2cccc3cccnc23)on1 -0.57%
COc1ccc(/C=C/C(=O)NC(=S)N2CCCC(C(N)=O)C2)cc1 (stereo not drawn) -2.44%
COc1ccc([N+](=O)[O-])cc1N(CC(=O)Nc1ccccc1C(=O)N1CCOCC1)S(C)(=O)=O -1.59%
CSc1nccc(NC(=O)c2ccc(C(C)(C)C)cc2)n1 -0.98%
COc1ccc(/C(O)=C2/C(=O)C(=O)N(CC3CCCO3)C2c2ccc(OC)c(OC)c2)cc1 (stereo not drawn) 1.46%
NC(=S)Nc1c(Cl)cccc1Cl -3.54%
Cc1cc(C)n(CC(O)COc2ccc(C(C)(C)C)cc2)n1 (stereo not drawn) -1.93%
CC1(C(=O)O)CCN1C(=O)/C=C/c1ccccc1 (stereo not drawn) -1.15%
O=C(CCCOc1ccccc1)NCc1ccco1 -2.47%
C[C@H](NC(=O)C1CC(=O)N(c2ccc3c(c2)OCO3)C1)C(=O)NCc1ccco1 (stereo partly drawn) 10.8%
Cc1ccc(CN2C(=O)CCC2C(=O)NCCCN2CCCCC2C)cc1 (stereo not drawn) 1.42%
Cc1ccc(CSCCNC(=O)CN(c2ccc(F)cc2)S(C)(=O)=O)cc1 -1.09%
CCN(C(=O)CSc1nc(N)cc(=O)[nH]1)C1CCS(=O)(=O)C1 (stereo not drawn) -2.61%
COc1ccc(C2=NOC3(CC(=O)N(c4ccc(Cl)cc4)C3=O)C2)c(OC)c1 (stereo not drawn) 0.13%
CCOc1cc(C(=O)O)ccc1OCCOc1ccccc1 -0.9%

inhibition, active:
COC(=O)c1cnn2c(C(F)(F)F)cc(-c3ccco3)nc12 32.2%
CC1(C)CCSC(/C=C/c2ccccc2)=N1 40.5%
O=C(NNc1ccccn1)c1ccc(Cl)nc1 74%
COc1ccccc1C1/C(=C(/O)c2ccc(C)cc2)C(=O)C(=O)N1Cc1ccco1 (stereo not drawn) 28.4%
CC1=CC(C)(C)Nc2ccc(OC(=O)CN3C(=O)C4CCCCC4C3=O)cc21 (stereo not drawn) 75%
Cc1cc(C)c(NC(=O)C[N+](C)(C)CC(O)COc2cccc3ccccc23)c(C)c1 (stereo not drawn) 33%
O=C(/C=C/c1ccc(Cl)c([N+](=O)[O-])c1)c1ccc(O)cc1 67.9%
Cc1ccc(NC(=O)c2cc(-c3ccc(C)o3)nc3ccccc23)nc1 29%
COc1ccccc1-n1nnnc1S(=O)(=O)Cc1ccc(Cl)cc1 27.5%
FC(F)(F)C1CCCN(c2nsc3ccccc23)C1 (stereo not drawn) 28.5%
O=C(CCc1nnc2ccc(NCc3ccco3)nn12)Nc1cc(F)ccc1F 22.5%
O=C(NCCOCc1ccc(Cl)cc1)c1ncn[nH]1 24.2%
Cc1ccc(-c2c3c(=O)n(C)c(=O)n(C)c3cn2-n2cnnc2)cc1 22.5%
CC1=CC(C)(C)Nc2ccc(OC(=O)C(Cc3ccccc3)N3C(=O)C4CCCCC4C3=O)cc21 (stereo not drawn) 47%
Cn1sc(=O)c2cc(S(=O)(=O)NC3CC3)ccc21 43.1%
CCOC(=O)C(=Cc1ccccc1)C(=O)c1ccccc1 86.5%
COc1ccc2c(c1OC)C(=O)OC2Nc1nc(-c2ccccc2)cs1 (stereo not drawn) 38.8%
CC(C)(C)C1C/C(=C/c2ccco2)C(=O)/C(=C/c2ccco2)C1 (stereo not drawn) 52.8%
COc1ccc(NC(=O)/C(Cl)=C(/Cl)S(=O)Cc2ccc(C)cc2)cn1 (stereo not drawn) 96.3%

From PubChem BioAssay AID602281 (The Scripps Research Institute Molecular Screening Center, 2012)
